Assay results reported in publication PMC5540273 (PLoS ONE, 2017).
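Also: KINOMEscan kinase panel screen.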

Each compound was assayed on CAMK2A. Conditions: concentration: 1 μM, replicates: in singlicate; n = 1.
`CCn1c(-c2nonc2N)nc2c(C#CC(C)(C)O)ncc(OCCCCN)c21.O=C(O)C(F)(F)F.O=C(O)C(F)(F)F` [GSK507274] was tested, and the “%Inh” value was 0%. In the case of `O=C(Nc1cccc(-c2nn3ccccc3c2-c2ccnc(Nc3cccc(C(F)(F)F)c3)n2)c1)c1c(F)cccc1F` [GSK292658], the “%Inh” value is reported as 0%. In the case of `CN(c1ccc(NC(=O)Nc2cc(C(F)(F)F)ccc2F)cc1)c1ccnc(Nc2ccc(S(N)(=O)=O)cc2)n1` [GW809893], the “%Inh” value is reported as 0%. With `COc1cc(Nc2ncc3c(C)nc(-c4cc5ccccc5[nH]4)n3n2)cc(OC)c1OC` [GW869516] the “%Inh” value was 1%. For `Cc1ccc(C)c(NC(=O)NC2CCN(c3ccnc(Nc4ccc(F)cc4)n3)C2)c1` (stereo not drawn) [GSK1379720], the “%Inh” value was 0%. `c1ccc(Oc2ccc(Nc3ccnc4cc(-c5ccc(CNCCN6CCOCC6)o5)ccc34)cc2)nc1` [GW567145] was tested, and the “%Inh” value was 0%. `COc1cc(Nc2nccc(-c3c(-c4cccc(NC(=O)c5c(F)cccc5F)c4)nn4ncccc34)n2)cc(OC)c1OC` [GSK327238] was tested, and the “%Inh” value was 0%. `COc1cc(Nc2nccc(N3CCC(NC(=O)Nc4cccc(C(C)=O)c4)C3)n2)cc(OC)c1OC` (stereo not drawn) [GSK1379753] was tested, and the “%Inh” value was 0%. For `Cl.Cl.NCC(NCc1ccc(-c2ccnc3[nH]ccc23)s1)c1ccccc1` (stereo not drawn) [GSK1321565], the “%Inh” value was 0%. For `Oc1cc(Nc2ccnc3cc(I)ccc23)ccc1F` [GW552771], the “%Inh” value was 0%. In the case of `Cc1ccc(C(=O)Nc2ccc(Nc3ccnc4cc(-c5nccs5)ccc34)cc2O)cc1.Cl` [GW494702], the “%Inh” value is reported as 0%. `C[C@@H]1CC[C@@H](C(=O)Nc2ccccc2)CN1c1cc(-c2ccc3c(N)n[nH]c3c2)nc(N)n1` [GSK2286062] was tested, and the “%Inh” value was 0%. With `Nc1ncc(-c2cccnc2)c2scc(-c3ccc4c(c3)CCN4C(=O)Cc3ccccc3)c12` [GSK683281] the “%Inh” value was 0%. For `Cl.c1ccc(-c2ccc3c(Nc4ccc5[nH]ccc5c4)ccnc3c2)nc1` [GW440138], the “%Inh” value was 0%. With `CCn1c(-c2nonc2N)nc2c(C#CC(C)(C)O)nc(OC[C@H](N)c3ccccc3)cc21` [GSK943949] the “%Inh” value was 0%. `Cn1cc(-c2ccc3c(c2)CCN3C(=O)Cc2cccc(F)c2)c2c(N)ncnc21` [GSK2603358] was tested, and the “%Inh” value was 0%. In the case of `O=C(Nc1cccc(-c2nn3ncccc3c2-c2ccnc(Nc3ccccc3)n2)c1)c1c(F)cccc1F` [GSK198271], the “%Inh” value is reported as 0%. `COc1cc(Nc2nccc(-c3c(-c4cccc(NC(=O)c5c(F)cccc5F)c4)nn4ccccc34)n2)cc(OC)c1OC` [GSK323521] was tested, and the “%Inh” value was 3%. With `FC(F)(F)c1ccc(/C=C/c2cncnc2Nc2ccc3[nH]c(Cc4ccccc4)nc3c2)cc1` [GW709199] the “%Inh” value was 34%. For `CC(C)(C)c1ccc2nccc(Nc3cccc(O)c3)c2c1` [GW856795], the “%Inh” value was 0%. With `CCc1ccc(-c2ccc3c(c2)-c2c(cnn2C)S(=O)(=O)N3C)cc1` the “%Inh” value was 0%. In the case of `COc1cccc(C2=C(Nc3ccc(Cl)c(C(=O)O)c3)C(=O)NC2=O)c1` [SB-390769], the “%Inh” value is reported as 0%. For `NCCCC(NC(=O)c1cc(Br)c(-c2ccnc3[nH]ccc23)s1)c1ccccc1.O=C(O)C(F)(F)F.O=C(O)C(F)(F)F` (stereo not drawn) [GSK1287544], the “%Inh” value was 0%. In the case of `COC(=O)Nc1nc2ccc(Oc3ccc(NC(=O)Nc4cc(C(F)(F)F)ccc4F)cc3)cc2n1C.Cl` [GW692089], the “%Inh” value is reported as 0%. `CC(C)c1nc(-c2cccc(NS(=O)(=O)c3c(F)cccc3F)c2F)c(-c2ccnc(Nc3ccc(N4CCOCC4)nc3)n2)s1` [GSK2008607] was tested, and the “%Inh” value was 0%. `COCCOCCOc1cc2ncc3c4ccc(C#N)cc4[nH]c3c2cc1OC` was tested, and the “%Inh” value was 85%. In the case of `Fc1ccc(-c2ncn(C3CCNCC3)c2-c2ccnc(Oc3ccc(-c4ccccc4)cc3)n2)cc1` [SB-245391], the “%Inh” value is reported as 20%. In the case of `c1ccc(-c2cnc3nccnn23)cc1` [AH20685], the “%Inh” value is reported as 0%. In the case of `COc1cccc(-c2ccc3c(NC(=O)C4CC4)n[nH]c3n2)c1` [SB-710903], the “%Inh” value is reported as 100%.

What follows are compounds tested on CAMK2B. Conditions: concentration: 1 μM, replicates: in singlicate; n = 1.
In the case of `COc1cccc(C(=O)Nc2cccc(Oc3ccc4nc(NC(=O)C5CC5)cn4n3)c2)c1`, the “%Inh” value is reported as 18%. In the case of `Cl.Cl.NCC(NC(=O)c1cc(-c2ccccc2)c(-c2ccnc3[nH]ccc23)s1)c1ccccc1` (stereo not drawn) [GSK1321561], the “%Inh” value is reported as 0%. In the case of `CC(=O)Nc1nc2cnc(Nc3cc(NC(=O)c4cccc(C5(C#N)CC5)c4Cl)ccc3C)nc2s1`, the “%Inh” value is reported as 0%. With `COc1cccc(NC(=O)NC2CCN(c3ccnc(Nc4cc(OC)c(OC)c(OC)c4)n3)C2)c1` (stereo not drawn) [GSK1379763] the “%Inh” value was 0%. With `COc1cc2c(cc1OCCN1CCNCC1)ncc1c3ccc(C#N)cc3[nH]c21` the “%Inh” value was 86%. With `CSc1cccc2c(-c3ccncn3)c(-c3ccc(F)cc3)nn12` [GW514786] the “%Inh” value was 0%. `Cn1cc(-c2ccc3c(c2)CCN3C(=O)Cc2cccc(Cl)c2)c2c(N)ncnc21` [GSK2606590] was tested, and the “%Inh” value was 0%. In the case of `CCS(=O)(=O)c1ccc(OC)c(Nc2nccc(-c3c(-c4cccc(NC(=O)c5c(F)cccc5F)c4)nn4ncccc34)n2)c1` [GSK326180], the “%Inh” value is reported as 0%. In the case of `CCn1c(-c2nonc2N)nc2c(C#CC(C)(C)O)ncc(OCCCCN)c21.O=C(O)C(F)(F)F.O=C(O)C(F)(F)F` [GSK507274], the “%Inh” value is reported as 0%. `O=C(Nc1cccc(-c2nn3ccccc3c2-c2ccnc(Nc3cccc(C(F)(F)F)c3)n2)c1)c1c(F)cccc1F` [GSK292658] was tested, and the “%Inh” value was 0%. With `CN(c1ccc(NC(=O)Nc2cc(C(F)(F)F)ccc2F)cc1)c1ccnc(Nc2ccc(S(N)(=O)=O)cc2)n1` [GW809893] the “%Inh” value was 4%. In the case of `COc1cc(Nc2ncc3c(C)nc(-c4cc5ccccc5[nH]4)n3n2)cc(OC)c1OC` [GW869516], the “%Inh” value is reported as 8%. `Cc1ccc(C)c(NC(=O)NC2CCN(c3ccnc(Nc4ccc(F)cc4)n3)C2)c1` (stereo not drawn) [GSK1379720] was tested, and the “%Inh” value was 0%. In the case of `c1ccc(Oc2ccc(Nc3ccnc4cc(-c5ccc(CNCCN6CCOCC6)o5)ccc34)cc2)nc1` [GW567145], the “%Inh” value is reported as 0%. For `COc1cc(Nc2nccc(-c3c(-c4cccc(NC(=O)c5c(F)cccc5F)c4)nn4ncccc34)n2)cc(OC)c1OC` [GSK327238], the “%Inh” value was 0%. `COc1cc(Nc2nccc(N3CCC(NC(=O)Nc4cccc(C(C)=O)c4)C3)n2)cc(OC)c1OC` (stereo not drawn) [GSK1379753] was tested, and the “%Inh” value was 0%. In the case of `Cl.Cl.NCC(NCc1ccc(-c2ccnc3[nH]ccc23)s1)c1ccccc1` (stereo not drawn) [GSK1321565], the “%Inh” value is reported as 0%. With `Oc1cc(Nc2ccnc3cc(I)ccc23)ccc1F` [GW552771] the “%Inh” value was 0%. In the case of `Cc1ccc(C(=O)Nc2ccc(Nc3ccnc4cc(-c5nccs5)ccc34)cc2O)cc1.Cl` [GW494702], the “%Inh” value is reported as 0%. With `C[C@@H]1CC[C@@H](C(=O)Nc2ccccc2)CN1c1cc(-c2ccc3c(N)n[nH]c3c2)nc(N)n1` [GSK2286062] the “%Inh” value was 0%. In the case of `Nc1ncc(-c2cccnc2)c2scc(-c3ccc4c(c3)CCN4C(=O)Cc3ccccc3)c12` [GSK683281], the “%Inh” value is reported as 0%. In the case of `Cl.c1ccc(-c2ccc3c(Nc4ccc5[nH]ccc5c4)ccnc3c2)nc1` [GW440138], the “%Inh” value is reported as 0%. With `CCn1c(-c2nonc2N)nc2c(C#CC(C)(C)O)nc(OC[C@H](N)c3ccccc3)cc21` [GSK943949] the “%Inh” value was 0%. For `Cn1cc(-c2ccc3c(c2)CCN3C(=O)Cc2cccc(F)c2)c2c(N)ncnc21` [GSK2603358], the “%Inh” value was 0%. For `O=C(Nc1cccc(-c2nn3ncccc3c2-c2ccnc(Nc3ccccc3)n2)c1)c1c(F)cccc1F` [GSK198271], the “%Inh” value was 0%. In the case of `COc1cc(Nc2nccc(-c3c(-c4cccc(NC(=O)c5c(F)cccc5F)c4)nn4ccccc34)n2)cc(OC)c1OC` [GSK323521], the “%Inh” value is reported as 0%. In the case of `FC(F)(F)c1ccc(/C=C/c2cncnc2Nc2ccc3[nH]c(Cc4ccccc4)nc3c2)cc1` [GW709199], the “%Inh” value is reported as 36%. In the case of `CC(C)(C)c1ccc2nccc(Nc3cccc(O)c3)c2c1` [GW856795], the “%Inh” value is reported as 0%. In the case of `CCc1ccc(-c2ccc3c(c2)-c2c(cnn2C)S(=O)(=O)N3C)cc1`, the “%Inh” value is reported as 4%. For `COc1cccc(C2=C(Nc3ccc(Cl)c(C(=O)O)c3)C(=O)NC2=O)c1` [SB-390769], the “%Inh” value was 0%. For `NCCCC(NC(=O)c1cc(Br)c(-c2ccnc3[nH]ccc23)s1)c1ccccc1.O=C(O)C(F)(F)F.O=C(O)C(F)(F)F` (stereo not drawn) [GSK1287544], the “%Inh” value was 0%. `COC(=O)Nc1nc2ccc(Oc3ccc(NC(=O)Nc4cc(C(F)(F)F)ccc4F)cc3)cc2n1C.Cl` [GW692089] was tested, and the “%Inh” value was 0%. In the case of `CC(C)c1nc(-c2cccc(NS(=O)(=O)c3c(F)cccc3F)c2F)c(-c2ccnc(Nc3ccc(N4CCOCC4)nc3)n2)s1` [GSK2008607], the “%Inh” value is reported as 0%. In the case of `COCCOCCOc1cc2ncc3c4ccc(C#N)cc4[nH]c3c2cc1OC`, the “%Inh” value is reported as 57%. In the case of `Fc1ccc(-c2ncn(C3CCNCC3)c2-c2ccnc(Oc3ccc(-c4ccccc4)cc3)n2)cc1` [SB-245391], the “%Inh” value is reported as 0%. With `c1ccc(-c2cnc3nccnn23)cc1` [AH20685] the “%Inh” value was 0%. For `COc1cccc(-c2ccc3c(NC(=O)C4CC4)n[nH]c3n2)c1` [SB-710903], the “%Inh” value was 100%.
